Screening results deposited in PubChem BioAssay by several laboratories.
FadD28 binding: M. tuberculosis FadD28 bisubstrate binding inhibition | FadD28 bisubstrate probe binding, fluorescence polarization | inhibition, % at 12.5 µM | 0.22% of 360,000 active; in the data active means inhibition above about 8.5%, passing the limit was not always enough; inconclusive means no clear call, values can overlap the other calls
PriA SSB inh: inhibitors of Klebsiella pneumoniae PriA binding to SSB C-terminal tail | inhibition, % at 33 µM | AlphaScreen SSBct-PriA binding, biotinylated peptide | AID 1272365 | 0.6% of 430,000 active; in the data active means inhibition mostly above about 37%, no sharp cut-off; inactive means mostly below about 20%;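 further: plate controls were negative control peptide for no effect and reference peptide for full effect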
TcdB GH inh: TcdB glycohydrolase inhibition; P18177; inhibition, % at 9.99 µM; 0.24% of 350,000 active; TcdB glycohydrolase enzymatic assay, plate reader; in the data active means inhibition above about 10%
Mtb hypoxia rep: Mtb hypoxia fluorescent reporter inhibition. M. tuberculosis hypoxia-regulated fluorescent reporter, fluorescence. fluorescence inhibition, % (no concentration beside the values). 0.1% of 300,000 active. AID 1159583; in the data active means fluorescence inhibition mostly above about 23%, no sharp cut-off; inactive means mostly below about 17%
PrP UTR inh: inhibition of PrP 5' UTR reporter expression; cell-based PrP 5' UTR mRNA reporter, plate reader; inhibition, % (test concentration not listed); 0.35% of 340,000 active; in the data active means inhibition above about 52%; further: 0 = median of the neutral control wells
BioA inh-1: BioA (M. tuberculosis) enzyme inhibition | purified M. tuberculosis BioA enzyme, plate reader | inhibition, % at 9.99 µM | 0.096% of 360,000 active | AID 602481; in the data active means inhibition above about 40%; inconclusive means no clear call, values can overlap the other calls
BioA inh-2: blocks M. tuberculosis BioA aminotransferase. purified BioA enzyme, plate reader, dose response. AID 651679. shares compounds with BioA inh-1. max activity, %. 310 tested, under 10 active;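 further: top concentration of the dilution series was 10 µM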
Target sequence (P9WQ81 whole entry, looked up): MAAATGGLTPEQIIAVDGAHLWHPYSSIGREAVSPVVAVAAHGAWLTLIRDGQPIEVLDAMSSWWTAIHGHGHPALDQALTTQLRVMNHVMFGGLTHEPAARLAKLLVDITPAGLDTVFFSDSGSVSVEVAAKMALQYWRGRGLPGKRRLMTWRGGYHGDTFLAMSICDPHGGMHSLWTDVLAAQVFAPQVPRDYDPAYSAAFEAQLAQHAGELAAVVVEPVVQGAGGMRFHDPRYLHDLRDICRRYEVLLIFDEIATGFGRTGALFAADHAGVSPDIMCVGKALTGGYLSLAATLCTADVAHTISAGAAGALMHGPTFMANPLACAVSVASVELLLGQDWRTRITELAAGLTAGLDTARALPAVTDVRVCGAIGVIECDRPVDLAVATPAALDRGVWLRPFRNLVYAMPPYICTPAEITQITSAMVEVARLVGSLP
HepG2 tox 2: cytotoxicity in HepG2 cells | shares compounds with BioA inh-1 | plate reader | max activity, % | 310 tested, under 10 active
3T3 cytotox 5: NIH3T3 viability loss; activity change, negative = cytotoxicity, % at 26 µM; NIH3T3 cytotoxicity, plate reader; shares compounds with BioA inh-1; 310 tested, under 10 active; AID 651900
* marks the source's active call; other numbers are inactive results; i = inactive; ? = inconclusive; · = no result given; [ ] = another dose, or the depositor's remark. Compounds with a hit are over-represented: about 1% of the library has one in this group of screens. Unless noted, how the calls were made is not given here.

SMILES | FadD28 binding | PriA SSB inh | TcdB GH inh | Mtb hypoxia rep | PrP UTR inh | BioA inh-1 | BioA inh-2 | HepG2 tox 2 | 3T3 cytotox 5
O=C(Nc1nc(-c2ccccc2)cs1)c1ccccc1F | 1 | -24 | -2 | -2 | -24 | -1 | · | · | ·
COc1ccc(C2c3c(-c4cc(Cl)c(C)cc4O)n[nH]c3C(=O)N2Cc2cccnc2)cc1OC (stereo unspecified) | -8 | -8 | · | -8 | -15 | 56* | -6 | -10 | -6
CC(=O)c1ccc(N2CCN(C(=O)Cc3cccs3)CC2)cc1 | -5 | 1 | · | 20 | -13 | 49* | -6 | 15 | 0
O=C(C1CC1)N1CC[C@@H]2[C@H]1c1cc(Br)ccc1N[C@@H]2CO | · | · | · | · | · | 88* | -3 | i | -7
COc1ccc(CC(=O)OCC(=O)NC(=O)NC2CCCCC2)cc1 | 2 | 4 | · | · | -11 | -1 | · | · | ·
C=CCn1c(=O)c2c(nc3n2CC(C)CN3c2cccc(OC)c2)n(C)c1=O (stereo unspecified) | -4 | -18 | 0 | 5 | -9 | 1 | · | · | ·
CC(=O)N/C(=C\c1ccccc1)C(=O)OCC(=O)NC1CCCC1 | -2 | -6 | -7 | 10 | -1 | -3 | · | · | ·
CC(Oc1cc2oc(=O)c3c(c2cc1Cl)CCC3)C(=O)NCc1cccnc1 (stereo unspecified) | 0 | -12 | -2 | 11 | -18 | 47* | -8 | -20 | -5
CCc1c(C(=O)NCCc2ccc(OC)c(OC)c2)[nH]c(C)c1C(C)=O | -2 | 11 | · | 2 | -4 | 60* | -9 | 10 | -6
O=C(Cc1ccccc1)N1CC[C@@H]2[C@H]1c1cc(Br)ccc1N[C@@H]2CO | · | · | -1 | · | · | 86* | 7 | i | -8
Cc1cc(C)nc(SCC(=O)Nc2ccccc2[N+](=O)[O-])n1 | -3 | 12 | · | 4 | -12 | 0 | · | · | ·
O=C(C1CCCN(S(=O)(=O)c2cccnc2)C1)N1CCn2c1nc1ccccc12 (stereo unspecified) | -2 | 2 | 0 | · | 6 | 46* | -5 | 11 | 2
O=C(COc1ccc2ccc(=O)oc2c1)N1CCN(c2ccc(F)cc2)CC1 | -3 | 7 | 1 | 4 | 9 | 55* | -11 | -12 | -8
COC(=O)C(c1ccccc1)C(CC(=O)c1ccccc1)c1ccccc1 (stereo unspecified) | -2 | · | 0 | · | · | 0 | · | · | ·
Cc1ccc(-c2nnc(N3CCN(C(=O)CSc4ncn[nH]4)CC3)c3ccccc23)cc1 | -3 | -8 | · | · | 0 | 52* | -8 | 6 | -1
COc1ccc(-c2n[nH]c3c2CN(C(=O)c2ccc(OC)c(OC)c2)CC3)cc1 | -2 | 2 | 1 | 2 | -16 | 86* | -8 | 29 | 7
O=C(Nc1ccc2snnc2c1)N1CCN(c2ccccc2)CC1 | -1 | -10 | · | -1 | -23 | 75* | -8 | 16 | 1
COc1cc(C(NC(C)=O)NC(C)=O)ccc1OCc1ccccc1 | -5 | -12 | · | 17 | -20 | · | · | · | ·
CCOC(=O)Cn1cc([N+](=O)[O-])c(OC)n1 | -4 | -15 | · | · | 0 | 1 | · | · | ·
Cc1ccc(S(=O)(=O)NC(=O)Nc2cc(C)ccc2F)cc1 | -3 | 12 | · | -2 | 9 | 0 | · | · | ·
CC(=O)c1ccc(N2CCN(S(=O)(=O)c3c(C(=O)N4CCCC4)c(C)n(C)c3C)CC2)cc1 | 0 | -11 | 1 | 10 | -3 | 42* | -3 | -5 | 13
COc1cc2c3cc1Oc1cc(ccc1O)C[C@@H]1c4c(cc(OC)c(O)c4Oc4cccc(c4)C[C@@H]3N(C)CC2)CC[N+]1(C)C | 1 | -5 | -7 | · | 3 | 51* | -7 | 15 | 2
CN1CCN(C(CNC(=O)c2ccccc2C(F)(F)F)c2ccc3c(c2)CCCN3C)CC1 (stereo unspecified) | · | -1 | · | · | · | · | · | · | ·
Cc1cc(C(=O)NC2CC(C)(C)Cc3c2cnn3-c2cccc(F)c2)nn1C (stereo unspecified) | 0 | -7 | 1 | -7 | -3 | 69* | -9 | -9 | -8
Cc1ccc(CNC(=O)c2ccc3c(=O)n(CC4CCCO4)c(=S)[nH]c3c2)cc1 (stereo unspecified) | 1 | -3 | · | 4 | · | 0 | · | · | ·
SMILES | FadD28 binding | PriA SSB inh | TcdB GH inh | Mtb hypoxia rep | PrP UTR inh | BioA inh-1 | BioA inh-2 | HepG2 tox 2 | 3T3 cytotox 5
O=C(NCCn1nc(-c2ccco2)ccc1=O)C(F)(F)F | · | -10 | · | · | · | · | · | · | ·
COc1cc(NC(=O)Cn2cnc3c(nc4n3CCCCC4)c2=O)cc(OC)c1OC | 0 | -9 | -8 | -1 | -9 | -2 | · | · | ·
O=C(C[C@H]1C[C@@H]2c3cc(NC(=O)c4cccnc4)ccc3O[C@@H]2[C@@H](CO)O1)NCC(F)(F)F | · | · | 0 | · | · | 44* | -5 | i | 0
C=CCN(CC=C)S(=O)(=O)c1ccc(C(=O)Nc2c(C(=O)OCC)oc3ccccc23)cc1 | · | -15 | · | · | · | · | · | · | ·
Cc1cc(C)n2nc(C(=O)Nc3cccnc3)nc2n1 | -3 | -7 | · | · | -21 | 65* | -7 | -12 | 3
O=C(C[C@@H]1C[C@H]2c3cc(NC(=O)c4cccnc4)ccc3O[C@H]2[C@@H](CO)O1)NCc1cc(F)ccc1F | · | · | 0 | · | · | 41* | 6 | i | 1[23.5 µM]
CC(=O)OCC(=O)[C@@]1(OC(C)=O)[C@@H](C)C[C@H]2[C@@H]3C[C@H](F)C4=CC(=O)C=C[C@]4(C)[C@@]3(F)[C@@H](O)C[C@@]21C | 0 | -1 | 1 | · | -3 | 51* | -5 | 16 | 6
c1cncc(-c2n[nH]c(-c3cnccn3)n2)c1 | · | -6 | · | · | · | · | · | · | ·
COc1cccc(NC(=O)N2C[C@@H](O)COC[C@@H]3O[C@H](CC(=O)NC4CCC4)CC[C@H]32)c1 | · | · | -2 | · | · | -3 | · | · | ·
CC(C)(C)C(=O)CN1C(=O)NC2(CCc3ccccc32)C1=O (stereo unspecified) | -2 | -1 | 2 | 10 | -25 | -1 | · | · | ·
O=C(Nc1ccc2snnc2c1)N1CCOCC1 | -1 | 2 | · | 5 | -4 | 65* | -5 | 15 | 1
Cc1cccc(NC(=O)C2(c3ccc([N+](=O)[O-])cc3)CCCC2)c1 | -3 | 0 | · | 16 | -17 | 0 | · | · | ·
O=C(NCc1ccco1)c1ccc(-c2ccc3nccn3c2)cc1 | -1 | · | 1 | · | · | 48* | 4 | 28 | 11
COc1cccc(C(=O)N2CCC(n3nccc3NC(=O)C(OC)c3ccccc3)CC2)c1 (stereo unspecified) | -3 | -6 | 2 | 3 | -4 | 0 | · | · | ·
CC(=O)c1c(C)[nH]c(C(=O)Nc2cccnc2)c1C | -2 | 0 | · | 2 | -22 | 58* | -5 | -11 | 3
O=C(Nc1ccc2c(c1)[C@H]1C[C@@H](CC(=O)N3CCc4ccccc4C3)O[C@@H](CO)[C@H]1O2)c1cccnc1 | · | · | 1 | · | · | 42* | -6 | i | -5
